From PubChem
Only some compounds are listed: those with a hit (about 7.5% of all), similar ones and a draw of the others.
VP16 counter: inhibits Gal4-VP16 luciferase reporter, ROR gamma counter-screen; Drosophila S2 Gal4-VP16 UAS-luciferase, luminescence, 20 h; Potency, µM (highest dose often 53.6 µM), for inactives: top-dose activity, negative = inhibition, hits mostly inhibitors; 310,000 compounds, 3.5% hits;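 also: Gal4-VP16 expression switched on by copper sulfate through the metallothionein promoter; potency is read from the fitted curve at half-maximal effect; nearly all actives have a fitted effect of over 50% in size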
B2AR arrestin: recruits beta-arrestin to the human beta2-adrenergic receptor; P07550; beta-arrestin recruitment to beta2AR, cell-based reporter; Potency, µM (top dose mostly 46.1 µM), inactives show top-dose activation, most hits filed as activators; 330,000 compounds, 0.02% hits; AID 492947;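 also: potency is read from the fitted curve at half-maximal effect; 0% = DMSO controls and full agonism = EC100 isoproterenol or metaproterenol; nearly all actives have a fitted effect of over 65% in size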
ELG1 DNA repair: inhibitors of ELG1-dependent DNA repair in HEK293T cells; HEK293T ELG1-luciferase reporter, luminescence, 16 h; DNA damage induced by 5-fluorouridine; Potency, µM (highest dose often 46.1 µM), without a hit: at the top dose activity change, negative = inhibition, actives largely listed as inhibitors; 330,000 compounds, 2.3% hits; AID 504467; also: potency is read from the fitted curve at half-maximal effect; nearly all actives have a fitted effect of over 55% in size
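Reporter activity after DNA damage by 5-fluorouridine is monitored. Compound-treated cells incubate 16 hr at 37 °C, then ONE-Glo is added for 30 min before luminescence reading.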
TSHR antag: human thyrotropin receptor antagonism; P16473; TSHR-expressing cells, TSH-stimulated cAMP HTRF, 2 h; hits give low values; activity change, negative = inhibition, % at 11.5 µM; 330,000 compounds, 0.2% hits;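 active = activity change below a set negative limit, meaning inhibition stronger than a set level, cut at about -70% in these data; inconclusive = activity change between two set negative limits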
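TSHR-expressing cells were treated with compounds, then stimulated with TSH at EC80 (4nM final) for 2 hours at 37 deg C. Cellular cAMP was measured by HTRF competition between lysate cAMP and cAMP-d2 for a cryptate-labelled anti-cAMP antibody.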
RORgamma inh: blocks mouse ROR gamma transcriptional activity | 310,000 compounds, 5.4% hits | Drosophila S2 Gal4-RORgamma UAS-luciferase reporter, 20 h | Potency, µM (top dose mostly 53.6 µM), inactives show top-dose activity change, negative = inhibition, usual class: inhibitors | P51450; also: potency is read from the fitted curve at half-maximal effect; nearly all actives have a fitted effect of over 60% in size
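Drosophila S2 cells stably expressing Gal4-DBD/mouse RORγ fusion under metallothionein promoter plus UAS-luciferase; compound 1 h, then 700 uM CuSO4 induction for 20 h at ambient temperature; inhibition read as reduced luminescence.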
* hit, by the source's call; [ ] = another dose, or the depositor's remark. Unless noted, calls follow the shape of the dose curve; as a rule, active = well fitted curve in the direction sought with a large enough effect; inconclusive = small, poorly fitted or top-dose-only effect, or another doubt; inactive = no such curve, though single readings can be large; an effect the other way counts as inactive or inconclusive. Unless noted, % is scaled to controls: 0 for no effect and ±100 for the full control effect.

How did COc1cc(NS(=O)(=O)c2ccc(N/C=C(\C#N)c3nc4cc(Cl)ccc4o3)cc2)nc(OC)n1 do in these assays?
VP16 counter: -3.3%; B2AR arrestin: 0.2%; ELG1 DNA repair: inconclusive; TSHR antag: -23.3; RORgamma inh: inconclusive

How did C/C(=N\NC(=S)NC(C)C)c1ccccc1 do in these assays?
VP16 counter: 3.55µM*; B2AR arrestin: inconclusive; ELG1 DNA repair: 1.6%; TSHR antag: -0.9; RORgamma inh: 0.562µM*

What do the screens show for `CC(C)C(=O)N1CCN(c2ccc(NC(=O)COc3ccccc3[N+](=O)[O-])cc2)CC1`?
VP16 counter: -1.6%; B2AR arrestin: 0.0%; ELG1 DNA repair: 9.2µM*; TSHR antag: -23.5; RORgamma inh: 27.5%

What do the screens show for `CCN(CC)S(=O)(=O)c1ccc(N2CCOCC2)c(NC(=O)COc2ccccc2C)c1`?
B2AR arrestin: -0.2%; ELG1 DNA repair: 5.8µM*; TSHR antag: -7.1

What do the screens show for `CCc1ccccc1NC(=O)C1CCN(C(=O)c2ccc([N+](=O)[O-])cc2)CC1`?
VP16 counter: -2.0%; B2AR arrestin: -0.8%; ELG1 DNA repair: 10.4%; TSHR antag: 14.0; RORgamma inh: 18.3%

How did CCOc1ccc(CN2CCN(C(=O)c3ccccc3)CC2)cc1 do in these assays?
VP16 counter: 6.3%; B2AR arrestin: -1.1%; ELG1 DNA repair: 9.2µM*; TSHR antag: -3.2; RORgamma inh: 8.3%

Results for COC(=O)[C@]1(C)N[C@H](CN(C)S(=O)(=O)c2ccc(F)cc2)[C@@H]2C(=O)N(C)C(=O)[C@@H]21 ?
B2AR arrestin: -0.4%; ELG1 DNA repair: 25.5%; TSHR antag: 17.2

What do the screens show for `O=C(COC(=O)c1cc([N+](=O)[O-])ccc1N1CCOCC1)Nc1ccccc1OC(F)F`?
B2AR arrestin: 0.1%; ELG1 DNA repair: inconclusive; TSHR antag: 21.9

How did Cc1ccc(CN(C(=O)CNC(=O)c2cccs2)C(C(=O)NCC2CCCO2)c2ccccc2)cc1 (stereo unspecified) do in these assays?
VP16 counter: inconclusive; B2AR arrestin: 0.2%; ELG1 DNA repair: 9.2µM*; TSHR antag: 5.1; RORgamma inh: inconclusive

What do the screens show for `CC1(C)SC[C@H](C(=O)Nc2cccc(Cl)c2)N1C=O`?
VP16 counter: 1.1%; B2AR arrestin: -0.6%; ELG1 DNA repair: 8.1%; TSHR antag: 4.7; RORgamma inh: -0.7%

How did O=C(Nc1ccccc1)C1CCCCC1 do in these assays?
VP16 counter: -1.0%; B2AR arrestin: -0.8%; ELG1 DNA repair: 13.5%; TSHR antag: -19.8; RORgamma inh: 17.1%

How did CC(C)(C)c1ccc(C(=O)CC(=O)c2cc(Cl)ccc2O)cc1 do in these assays?
VP16 counter: inconclusive; B2AR arrestin: -0.1%; ELG1 DNA repair: 1.2%; TSHR antag: -2.1; RORgamma inh: 11.2µM*

How did N#Cc1ccc(CS(=O)(=O)c2nc3ccccc3s2)cc1 do in these assays?
VP16 counter: -12.0%; RORgamma inh: -29.7%

Results for CC(C)Oc1ccc(C(=O)/C=C2/C(=O)Nc3ccccc32)cc1 ?
VP16 counter: inconclusive; B2AR arrestin: -0.2%; ELG1 DNA repair: -23.5%; TSHR antag: -6.7; RORgamma inh: 10µM*

What do the screens show for `O=C(Nc1cccc(S(=O)(=O)N2CCCCC2)c1)c1ccc2ccccc2n1`?
VP16 counter: inconclusive; B2AR arrestin: 0.1%; ELG1 DNA repair: -11.7%; TSHR antag: -10.6; RORgamma inh: inconclusive

Results for Cn1c(/C(C#N)=C/c2ccc(O)cc2)nc2ccccc21 ?
VP16 counter: -10.2%; B2AR arrestin: 0.0%; ELG1 DNA repair: inconclusive; TSHR antag: -4.2; RORgamma inh: 43.7%

Results for Nc1[nH]n2c(=O)cc(-c3ccccc3)nc2c1N=Nc1ccc2c(c1)OCO2 ?
VP16 counter: -11.8%; B2AR arrestin: 0.4%; ELG1 DNA repair: 4.8%; TSHR antag: 7.0; RORgamma inh: -11.2%

Results for Cc1ccc(O)c(C2=NNC(c3ccc(Cl)cc3)C2)c1 (stereo unspecified) ?
VP16 counter: 12.6µM*; B2AR arrestin: 0.0%; ELG1 DNA repair: 18.1%; TSHR antag: -4.1; RORgamma inh: 7.94µM*

What do the screens show for `O=C(O)c1ccc(Nc2ncnc3scc(-c4ccccc4)c23)cc1`?
VP16 counter: 7.6%; B2AR arrestin: -0.3%; ELG1 DNA repair: -6.5%; TSHR antag: 8.5; RORgamma inh: 1.1%
